From the supplement of paper PMC8728848
The full list was thinned out, with the strongest signals kept by preference.

What was measured:
Test in all cases: glycan array binding signal (z-score within array); higher = stronger binding
Conditions in all cases: glycan notation: IUPAC condensed, linker removed
[1] = target: GlcNAc(b1-3)Gal(b1-4)GlcNAc(b1-3)Gal(b1-4)GlcNAc(b1-2)[GlcNAc(b1-3)Gal(b1-4)GlcNAc(b1-3)Gal(b1-4)GlcNAc(b1-6)]Man(a1-6)[GlcNAc(b1-3)Gal(b1-4)GlcNAc(b1-3)Gal(b1-4)GlcNAc(b1-2)Man(a1-3)]Man(b1-4)GlcNAc(b1-4)[Fuc(a1-6)]GlcNAc
Procedure, shortened: (§1)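 Columns mapping to the same glycan were averaged after glycan names were converted to IUPAC-condensed notation. The data come from 3228 arrays in the Consortium for Functional Glycomics database, limited to those with an available protein sequence. Binding is reported as a within-array Z-score averaged across arrays of one protein sequence and across linkers.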

[2] = target: GlcNAc(b1-4)GlcNAc(b1-4)GlcNAc
Procedure, shortened: as §1

[3] = target: Kdn(a2-3)Gal(b1-4)[Fuc(a1-3)]GlcNAc
Procedure, shortened: as §1

[4] = target: Man(a1-2)Man(a1-6)[Man(a1-3)]Man(a1-6)[Man(a1-2)Man(a1-2)Man(a1-3)]Man
Procedure, shortened: as §1

[5] = target: Man(a1-3)[Man(a1-6)]Man(a1-6)[Man(a1-3)]Man
Procedure, shortened: as §1

[6] = target: Neu5Ac(a2-3)Gal(b1-3)GlcNAc(b1-3)GalNAc
Procedure, shortened: as §1

[7] = target: Neu5Ac(a2-3)Gal(b1-3)[Fuc(a1-4)]GlcNAc(b1-3)Gal(b1-3)[Fuc(a1-4)]GlcNAc
Procedure, shortened: as §1

[8] = target: Neu5Ac(a2-3)Gal(b1-4)GlcNAc(b1-2)[Neu5Ac(a2-3)Gal(b1-4)GlcNAc(b1-4)]Man(a1-3)[GlcNAc(b1-4)][Neu5Ac(a2-3)Gal(b1-4)GlcNAc(b1-2)[Neu5Ac(a2-3)Gal(b1-4)GlcNAc(b1-6)]Man(a1-6)]Man(b1-4)GlcNAc(b1-4)GlcNAc
Procedure, shortened: as §1

[9] = target: Neu5Ac(a2-3)Gal(b1-4)[Fuc(a1-3)]GlcNAc(b1-3)GalNAc
Procedure, shortened: as §1

[10] = target: Neu5Ac(a2-3)GalNAc
Procedure, shortened: as §1

[11] = target: Neu5Ac(a2-3)[GalNAc(b1-4)]Gal(b1-4)Glc
Procedure, shortened: as §1

[12] = target: Neu5Ac(a2-6)Gal(b1-4)GlcNAc(b1-2)Man(a1-3)[GlcNAc(b1-4)][Neu5Ac(a2-6)Gal(b1-4)GlcNAc(b1-2)Man(a1-6)]Man(b1-4)GlcNAc(b1-4)GlcNAc
Procedure, shortened: as §1

[13] = target: Neu5Ac(a2-6)Gal(b1-4)GlcNAc(b1-2)[Neu5Ac(a2-6)Gal(b1-4)GlcNAc(b1-4)]Man(a1-3)[GlcNAc(b1-4)][Neu5Ac(a2-6)Gal(b1-4)GlcNAc(b1-4)Man(a1-6)]Man(b1-4)GlcNAc(b1-4)GlcNAc
Procedure, shortened: as §1

[14] = target: Neu5Ac(a2-6)Gal(b1-4)GlcNAc(b1-3)Gal(b1-4)GlcNAc(b1-2)Man(a1-3)[Neu5Ac(a2-6)Gal(b1-4)GlcNAc(b1-3)Gal(b1-4)GlcNAc(b1-2)Man(a1-6)]GalNAc
Procedure, shortened: as §1

[15] = target: Neu5Ac(a2-6)Gal(b1-4)GlcNAc(b1-3)Gal(b1-4)GlcNAc(b1-3)Gal(b1-4)GlcNAc
Procedure, shortened: as §1

[16] = target: Neu5Ac(a2-6)Gal(b1-4)GlcNAc(b1-3)GalNAc
Procedure, shortened: as §1

[17] = target: Neu5Ac(b2-6)Gal(b1-4)GlcNAc
Procedure, shortened: as §1

B1: SP8524D-bot-399-27-399 (Bacteroides ovatus) (protein)
chain: DAKYDTLDTHAYIEEALSSTSQKVTVQATGESFTTLNVHLSNLSSTDNHYKLVTDQSVLDTYNHINGTGYIMLPKDYYTLPETITVKAGQYAADALSIALKAFSQEMMKSGESYALPVKLVLQDGSISPMENTGTFVILAESIIEFSAPMFVGAPSLKANKFTESPETYSQYTIEVRFQVANTADRDRAVFKNGGDDANFILLRFEDPQSDNENYKAHSLVQIVGRNRLYLNPSNSFKPNEWQHLALVCDGSNYRLYINGVDSGVLSIPTGATTFSDVNWFCLGDDSYSRWGNCKILMSEARIWSVVRSASQIQNNMTQVSPKSVGLEAYWRFNEGQGNVFEDATGKGHTLTTSATPTWIDGILSTDKSTEWK
- glycan array binding signal (z-score) [1]: 1.11
- glycan array binding signal (z-score) [2]: -0.187
- glycan array binding signal (z-score) [3]: 0.119
- glycan array binding signal (z-score) [4]: -0.455
- glycan array binding signal (z-score) [5]: 0.159
- glycan array binding signal (z-score) [6]: -0.628
- glycan array binding signal (z-score) [7]: 0.014
- glycan array binding signal (z-score) [8]: -0.648
- glycan array binding signal (z-score) [9]: 0.96
- glycan array binding signal (z-score) [10]: -0.038
- glycan array binding signal (z-score) [11]: 0
- glycan array binding signal (z-score) [12]: 0.589
- glycan array binding signal (z-score) [13]: 0.44
- glycan array binding signal (z-score) [14]: 0.437
- glycan array binding signal (z-score) [15]: -0.075
- glycan array binding signal (z-score) [16]: -0.138
- glycan array binding signal (z-score) [17]: -0.048
